Results on 4 compounds are retold here after PubChem BioAssay.

Assay [1] is described as follows: growth inhibition of DIPG glioma cells, dose response, cell-based, SU-DIPG-XIII, MIPE4.0, CellTiter-Glo, qHTS (AID 1347061; cut-off not given, nearly all actives have AC50 up to about 37 µM;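 further: cells exposed to compound for 48 hours before readout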). To be noted: SU-DIPG-XIII viability, CellTiter-Glo ATP luminescence. (Cellular ATP, detected with luciferase, serves as a proxy for viable cell number.)
A short description of assay [2]: growth inhibition of DIPG glioma cells, dose response, cell-based, JHH-DIPG-1, MIPE4.0, CellTiter-Glo, qHTS (AID 1347062; cut-off not given, nearly all actives have AC50 up to about 27 µM;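 on AC50: cells exposed to compound for two days before readout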). Particulars: JHH-DIPG-1 viability, CellTiter-Glo ATP luminescence.
Assay [3] is described as follows: viability loss in pontine glioma line – cell-based, SU-DIPG-XXV, MIPE5.0, CellTiter-Glo, qHTS, dose response (AID 1347065; cut-off not given, nearly all actives have AC50 up to about 26 µM;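 further: cells exposed to compound for 48 hours before ATP readout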). To be noted: CellTiter-Glo ATP luminescence.
Assay [4] can be described thus: SU-DIPG-VI glioma cell viability, MIPE4.0 library, CellTiter-Glo luminescence, qHTS (AID 1347066; cut-off not given, nearly all actives have AC50 up to about 30 µM;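 further: cells exposed to compound for 48 hours before readout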). To be noted: CellTiter-Glo ATP luminescence.
A short description of assay [5]: JHH-DIPG-1 glioma cell viability, MIPE5.0 library, CellTiter-Glo luminescence, qHTS (AID 1347067; cut-off not given, nearly all actives have AC50 up to about 26 µM;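 further: cells exposed to compound for 48 hours before readout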). Particulars: JHH-DIPG-1 glioma viability, CellTiter-Glo ATP luminescence.
Assay [6] is described as follows: SU-DIPG-XXV glioma cell viability, MIPE5.0 library, qHTS (AID 1347068; cut-off not given, nearly all actives have IC50 up to about 30 µM;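 on IC50: cells exposed to compound for 48 hours before viability readout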). On the technique in general: Quantitative high-throughput screening tests each substance at several concentrations.
Assay [7] in a line: growth inhibition of DIPG glioma cells, dose response, cell-based, SU-DIPG-IV, MIPE4.0, CellTiter-Glo, qHTS (AID 1347063; cut-off not given, nearly all actives have AC50 up to about 30 µM;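 further: compound exposure lasted 48 hours before the viability readout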). Particulars: SU-DIPG-IV viability, CellTiter-Glo ATP luminescence.
Assay [8] can be described thus: sensitizers of A549 cells to miR-34 induction, primary screen, imaging, A549 dox-inducible miR-34, nuclei and caspase counts (AID 1347080;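 active means compounds whose cell count with miR-34 switched on is under 0.7 times the count with it off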). Particulars: A549 miR-34 inducible, Hoechst nuclei count, 48 h.
Assay [9] in a line: modifiers of HSF1 nuclear foci, imaging, Selleck Cancer Library (AID 1347162; in the data active means plate-normalised HSF1 focus index below about 0.46). Particulars: human cells, at 10 µM; SSMD: measured here: HSF1 foci SSMD mean; cell count: measured here: cell number; plate-normalised HSF1 focus index: stronger effect = lower value.
The nature of assay [10]: survival rescue of mitochondrial mutant cells in low glucose, primary screen, MELAS cybrids, Rieske KO mouse fibroblasts, CellTiter-Glo (AID 1508586;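 active means mean z-score across replicates of 1.96 or higher in either the MELAS or the Rieske mutant cell line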;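 further: z relative to plate mean and SD of compound and empty wells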).
Assay [11] can be described thus: ovarian cancer cell viability with rucaparib, profiling panel, oncology-focused library, rucaparib conditional (AID 1508598). Particulars: patient-derived ovarian cancer cells, CellTiter-Glo viability, 144 h, stronger effect = lower value.

Molecules are shown by their SMILES. Results filed as inconclusive are left out. Active and inactive are the calls of the source.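 How the source made its calls, unless noted: active means normalized viability below 100% at a tested concentration; inactive means the rest.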

As for `O=C(Nc1ncc(SCCN2CCCC2)s1)[C@]1(c2ccc(S(=O)(=O)C3CC3)cc2)C[C@H]1C1CCCCC1`, the compound was classed as inactive in [1]. Besides, the half-maximal activity concentration (AC50) – broadly, the midpoint of the concentration-response curve, whichever way the signal moves – is 14.8 µM (active) in assay [2], 9.34 µM (active) in [3], 20.9 µM (active) in assay [4] and 11.8 µM (active) in assay [5]. In assay [6], the IC50 (usually the concentration needed to halve the response being measured) is 20.9 µM (active).
With `CC(C(C)N1CC(=O)NC(=O)C1)N1CC(=O)NC(=O)C1` (stereo not drawn), the compound was classed as inactive in [1], in assay [2], in [7], in assay [4], in assay [5] and in assay [6].
As to `O=C(NC[C@H]1CN(c2ccc(N3CCOCC3=O)cc2)C(=O)O1)c1ccc(Cl)s1`, the call in assay [1], in [2], in assay [4], in assay [5] and in assay [6] was inactive.
Regarding `Cc1csc(-c2nnc(Nc3ccc(Oc4ncccc4-c4ccnc(N)n4)cc3)c3ccccc23)c1`, the call in assay [1], in [2], in assay [4] and in [5] was inactive. In addition, the concentration at half-maximal activity (AC50) in assay [3] is 0.00417 µM (active). The fold change in assay [8] (stronger effect = lower value, cell number ratio, induced over uninduced) is 1.11 (inactive); in assay [8] (measured here: relative caspase fold change +Dox/-Dox), 0.556. Besides, the cell count in [8] (measured here: total cells with miR-34 induction, stronger effect = lower value) came to 3250; in [8] (measured here: total cells without miR-34 induction), 2920; in assay [9] it was 7110. Also, the SSMD in [9] stood at 8.74. Further, the plate-normalised HSF1 focus index in assay [9] is 1.31 (inactive). In addition, the z-score was -0.373 (inactive) in assay [10] (MELAS cybrid survival, CellTiter-Glo 48 h, stronger effect = higher value) and 1.23 in assay [10] (Rieske KO mouse fibroblast survival, CellTiter-Glo 72 h). The viability – broadly, a read-out of living cells in per cent, often relative to untreated cells – in assay [11] (at 0.000305 µM, OCI-C5x cells, with rucaparib 10 µM, 100% = cells with rucaparib alone) was 113% (inactive); in [11] (at 0.000305 µM, OCI-C5x cells, without rucaparib) it was 116% (inactive); in assay [11] (at 0.000305 µM, OCI-P5x cells, with rucaparib 20 µM, 100% = cells with rucaparib alone), 111% (inactive); in assay [11] (at 0.000305 µM, OCI-P5x cells, without rucaparib), 94.9% (active); in assay [11] (at 0.00122 µM, OCI-C5x cells, with rucaparib 10 µM, 100% = cells with rucaparib alone), 109% (inactive); in assay [11] (at 0.00122 µM, OCI-C5x cells, without rucaparib) it was 107% (inactive). Further, the viability was 108% (inactive) in [11] (at 0.00122 µM, OCI-P5x cells, with rucaparib 20 µM, 100% = cells with rucaparib alone); 98.2% (active) in assay [11] (at 0.00122 µM, OCI-P5x cells, without rucaparib); 103% (inactive) in assay [11] (at 0.00488 µM, OCI-C5x cells, with rucaparib 10 µM, 100% = cells with rucaparib alone); 92.7% (active) in assay [11] (at 0.00488 µM, OCI-C5x cells, without rucaparib); 113% (inactive) in assay [11] (at 0.00488 µM, OCI-P5x cells, with rucaparib 20 µM, 100% = cells with rucaparib alone); 93.3% (active) in assay [11] (at 0.00488 µM, OCI-P5x cells, without rucaparib). Moreover, the viability in assay [11] (at 0.0195 µM, OCI-C5x cells, with rucaparib 10 µM, 100% = cells with rucaparib alone) is 78.2% (active); in assay [11] (at 0.0195 µM, OCI-C5x cells, without rucaparib), 88.5% (active); in assay [11] (at 0.0195 µM, OCI-P5x cells, with rucaparib 20 µM, 100% = cells with rucaparib alone), 93% (active); in [11] (at 0.0195 µM, OCI-P5x cells, without rucaparib), 70.3% (active); in assay [11] (at 0.0781 µM, OCI-C5x cells, with rucaparib 10 µM, 100% = cells with rucaparib alone) it was 82.2% (active); in [11] (at 0.0781 µM, OCI-C5x cells, without rucaparib), 99.2% (active). In addition, the viability in [11] (at 0.0781 µM, OCI-P5x cells, with rucaparib 20 µM, 100% = cells with rucaparib alone) is 92.9% (active); in assay [11] (at 0.0781 µM, OCI-P5x cells, without rucaparib) it was 66.6% (active); in assay [11] (at 0.313 µM, OCI-C5x cells, with rucaparib 10 µM, 100% = cells with rucaparib alone), 79.9% (active); in assay [11] (at 0.313 µM, OCI-C5x cells, without rucaparib), 105% (inactive); in [11] (at 0.313 µM, OCI-P5x cells, with rucaparib 20 µM, 100% = cells with rucaparib alone), 94.9% (active); in [11] (at 0.313 µM, OCI-P5x cells, without rucaparib) it was 67.8% (active). Moreover, the viability is 102% (inactive) in assay [11] (at 1.25 µM, OCI-C5x cells, with rucaparib 10 µM, 100% = cells with rucaparib alone); 95.4% (active) in assay [11] (at 1.25 µM, OCI-C5x cells, without rucaparib); 91% (active) in [11] (at 1.25 µM, OCI-P5x cells, with rucaparib 20 µM, 100% = cells with rucaparib alone); 64.7% (active) in assay [11] (at 1.25 µM, OCI-P5x cells, without rucaparib); 119% (inactive) in [11] (at 5 µM, OCI-C5x cells, with rucaparib 10 µM, 100% = cells with rucaparib alone); 133% (inactive) in assay [11] (at 5 µM, OCI-C5x cells, without rucaparib). The viability in assay [11] (at 5 µM, OCI-P5x cells, with rucaparib 20 µM, 100% = cells with rucaparib alone) is 58.5% (active); in [11] (at 5 µM, OCI-P5x cells, without rucaparib), 54.4% (active).
